# Laboratory results reported in PubChem BioAssay AID720519 (National Center for Advancing Translational Sciences (NCATS), 2013).
# Records with an inconclusive call do not appear. Unmarked numbers belong to inactive results. Activity calls are given as the source filed them. Calls follow the shape of the dose curve; as a rule, active = well fitted activation curve with a large enough effect; inconclusive = small, poorly fitted or top-dose-only effect; inactive = flat fitted curve, though single readings scatter. Square brackets hold non-standard residues; d marks the D form. Peptide text beside a SMILES is read from it. ξ: configuration not given here. ξLac(3-iPr) = CC(C)CC(O)C(=O)O; NMeV = CN[CH](C(=O)O)C(C)C; NMeA = CN[CH](C)C(=O)O; βAla = NCCC(=O)O
# Experiment: qHTS for Inhibitors of Cell Surface uPA Generation: Confirmatory Assay for Cherry-picked Compounds; as to inhibition: 0% is about no effect
# Conditions: cell surface uPA activity generation, qHTS confirmation; series mostly up to 115 µM; inhibition: at the top concentration
# Description: The overall objective of this project is to perform a quantitative high throughput screen (qHTS) to identify novel compounds that inhibit the generation of cell surface urokinase activity. The urokinase plasminogen activator (uPA) is one of the two primary endogenous systems that mediate plasminogen activation into plasmin. Members of this system, including uPA and its receptor (uPAR), are overexpressed in several malignant tumors. This system plays a major role in adhesion, migration, invasion and metastasis of cancer cells. Small molecule inhibitors of the uPA system will serve as probes to understand the molecular mechanisms of the uPA cascade and better understanding the micro-environmental circumstances that facilitate the activation of plasminogen by uPA, and finally may provide novel candidate agents for anticancer drug therapy.
# […] […] Upon inhibition of the uPA activation cascade, the subsequent cell surface uPA activity-dependent translocation of LF into the cytoplasm is inhibited. ATP-Lite is used to measure intracellular ATP concentrations (measure cell viability) which remain increased if LF entry into the cytoplasm is inhibited. This validation assay was performed using a small set of cherry picked compounds. Activation of cell viability (increase in luminescence signal) due to inhibition of the cell surface uPA generation is the desired outcome of this assay.
# NIH Chemical Genomics Center [NCGC]
# NIH Molecular Libraries Probe Centers Network [MLPCN]
# Assay Submitter (PI): Thomas Bugge, National Institute of Dental and Craniofacial Research, NIH
# Cultured RAW 264.7 were dispensed into 1536-well clear bottom, white walled tissue culture plates at a density of 4000 cells/well and were incubated overnight (12-16 h) at 37 C in a 5% CO2 incubator. Serially diluted compounds (1:5 dilution) in 23 nl DMSO were added to cells (0.0024 uM to 3.83 uM final concentration). […] Compound and reagent-treated plates were incubated for 24 h at 37 C in a 5% CO2 incubator. Three microliter of PerkinElmer ATPlite was then added to each well and luminescence was detected using the PerkinElmer ViewLux plate reader for a 5 sec exposure.
# Potency is read from the fitted curve at half-maximal effect.
Structure (SMILES),inhibition [%],Potency
CCOC(=O)c1ccc(N=Cc2c(O)n(-c3ccc(OC)cc3)c(=S)[nH]c2=O)cc1,0.888,–
Cc1ccccc1O,-0.088,–
c1cncc(C2CCCCN2)c1 (stereo unspecified),0.0289,–
Cc1ccc(-n2c(O)c(C=NCCN3CCNCC3)c(=O)[nH]c2=S)cc1,9.38,–
CCCCCn1c(=O)c(C(=O)Nc2ccccn2)c(O)c2ccccc21,-3.37,–
O=c1[nH]c(=O)n(-c2ccc(Cl)cc2)c(O)c1C=Nc1ccc(S(=O)(=O)Nc2nccs2)cc1,-1.14,–
FC(F)(F)Oc1ccc(NC2=NCCCS2)cc1,-1.26,–
COc1ccc(-c2nn(CCC#N)cc2C(=O)Nc2cccc([N+](=O)[O-])c2)cc1OC,-1.4,–
CCOc1ccc(CN2CCN(C(=O)Cc3ccccc3)CC2)cc1,-2.65,–
Cc1ncc(CN2CCCC(C(=O)c3cccc(OC(C)C)c3)C2)s1 (stereo unspecified),-2.04,–
O=c1[nH]c(=O)n(CCc2ccccc2)c(O)c1C=NC1CC1,-1.12,–
COc1ccccc1N1CCN(Cc2ccc(SC)cc2)CC1,-3.27,–
CCC(C)C1NC(=O)C2CCCN2C(=O)C(CC(C)C)OC(=O)CCNC(=O)C(C)N(C)C(=O)C(C(C)C)N(C)C1=O (stereo unspecified) (cyclo([ξLac(3-iPr)]PI[NMeV][NMeA][βAla]); configuration not given here),–,3.69 µM (active)
COC(=O)C1=C(c2cccc(OC)c2OC)C[C@@H]2CC[C@H]1N2C(=O)NC1CC1,-0.831,–
O=P1(NCCCl)OCCCN1CCCl (stereo unspecified),-0.345,–
COc1ccccc1NC(=O)N1C[C@@H]2C[C@@H](C1)c1cccc(=O)n1C2,0.817,–
COc1ccc(-c2nn(CCC#N)cc2C(=O)Nc2ccccc2)cc1OC,-1.47,–
O=C(c1ccc(F)c([N+](=O)[O-])c1)N1CC2CC(C1)c1cccc(=O)n1C2 (stereo unspecified),-0.87,–
COCC(=O)N1Cc2ccccc2-n2nncc2C1,1.13,–
Cc1cc(C(=O)NP(=O)(N2CCOCC2)N2CCOCC2)c(C)n1C1CC1,1.26,–
C[N+](C)(C)CCOC(=O)CBr,-2.83,–
